Laboratory results from the supplement of paper PMC5499739.
The full ranking holds about 16,000 sequences; the median of “Z-score” is about -0.37, and the highest 2% start at about 3.1. Many of the other results were omitted from the sample, so the highest values are more common in it than they were.

test system: RBM10 RRM1-ZnF-RRM2 (GST-tagged construct); experiment: RNAcompete 7-mer binding Z-score; higher = stronger binding preference
Experimental: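 RNAcompete: 20 pmol GST-tagged RBM10 RNA-binding constructs were incubated with a designed RNA pool of about 241,000 sequences up to 41 nt (1.5 nmol) on glutathione beads for 30 min at 4 °C and washed. Bound RNAs were identified by microarray hybridisation. Each RNA 7-mer is scored by a one-sided Z-score of its enrichment, computed over probes that contain the 7-mer within longer pool sequences.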

Going from AGGGUGC to AUGGUGA, the “RNAcompete 7-mer binding Z-score” value falls from 2.43 to 2.09.

Going from AGGGUCA to AGGGUGA, the “RNAcompete 7-mer binding Z-score” value rises from 1.51 to 4.25.

First: GGGGUGA
Second: GGGGUCA
The “RNAcompete 7-mer binding Z-score” value of the first is higher: 3.52 for the first, 3 for the second.

Compared with CGGGUGA, UGGGUGA is higher in “RNAcompete 7-mer binding Z-score” value: 2.55 for the first, 3.5 for the second.

Compared with UCGGUGA, AGGGUGG is higher in “RNAcompete 7-mer binding Z-score” value: 0.479 for the first, 3.88 for the second.

First: GCGGUGA
Second: ACGGUGG
The “RNAcompete 7-mer binding Z-score” value of the first is lower: 1.39 for the first, 2.73 for the second.

First: CUGGAGG
Second: GGGCCCA
The “RNAcompete 7-mer binding Z-score” value of the first is higher: 1.11 for the first, -0.151 for the second.

Going from AGUAUUG to UGAUUGA, the “RNAcompete 7-mer binding Z-score” value falls from 0.024 to 0.00216.

First: GGACUUG
Second: UGGGUGG
The “RNAcompete 7-mer binding Z-score” value of the first is lower: 0.319 for the first, 4 for the second.

Going from GCGGUGU to GGUGUGG, the “RNAcompete 7-mer binding Z-score” value rises from 0.96 to 3.86.

Going from UGGGUGU to CGGGUGU, the “RNAcompete 7-mer binding Z-score” value falls from 2.62 to 1.83.

Compared with CGGGUGG, UGGGUGC is lower in “RNAcompete 7-mer binding Z-score” value: 3.24 for the first, 2.74 for the second.

Going from AGGGUGU to CGGGUGC, the “RNAcompete 7-mer binding Z-score” value falls from 3.03 to 1.94.

Going from GGUGUGU to UGUGUGG, the “RNAcompete 7-mer binding Z-score” value rises from 1.42 to 1.79.

Going from GGGGUGU to CAGUACA, the “RNAcompete 7-mer binding Z-score” value falls from 3.53 to -0.0816.

Compared with ACGCAAC, UCUGUUA is lower in “RNAcompete 7-mer binding Z-score” value: -0.479 for the first, -0.795 for the second.

Going from GACUGUG to CGUCAUA, the “RNAcompete 7-mer binding Z-score” value falls from -0.198 to -0.519.

Going from AAGUGCG to UCAACCC, the “RNAcompete 7-mer binding Z-score” value falls from 0.698 to -0.752.

Going from ACCAUUG to GCGGUGG, the “RNAcompete 7-mer binding Z-score” value rises from -0.584 to 3.01.

First: GGGGUGG
Second: GGGGUGC
The “RNAcompete 7-mer binding Z-score” value of the first is higher: 4.09 for the first, 2.58 for the second.

Going from CUCACAG to ACCAGGC, the “RNAcompete 7-mer binding Z-score” value rises from -0.351 to -0.136.

Compared with UGGAUAA, AGGAUAG is higher in “RNAcompete 7-mer binding Z-score” value: 1.07 for the first, 2.21 for the second.

First: UGGAUAG
Second: GGGAUAA
The “RNAcompete 7-mer binding Z-score” value of the first is lower: 2.3 for the first, 3.36 for the second.

Compared with GGGAUGC, GGGAUAG is higher in “RNAcompete 7-mer binding Z-score” value: 2.65 for the first, 3.83 for the second.

Going from GGGAUGU to GGGAUGA, the “RNAcompete 7-mer binding Z-score” value rises from 2.88 to 3.59.

Compared with GGGAUAC, UCUGGUC is lower in “RNAcompete 7-mer binding Z-score” value: 2.71 for the first, -0.522 for the second.

First: UCUGUCC
Second: UAGGGGA
The “RNAcompete 7-mer binding Z-score” value of the first is lower: -0.81 for the first, 3.81 for the second.

Compared with UAGGGGC, CAGGGGA is higher in “RNAcompete 7-mer binding Z-score” value: 2.34 for the first, 2.8 for the second.

Compared with CAGGGGU, UAGGGGU is higher in “RNAcompete 7-mer binding Z-score” value: 2.91 for the first, 3.84 for the second.

Compared with UAGGGCU, UAGGGCA is higher in “RNAcompete 7-mer binding Z-score” value: 1.3 for the first, 2.23 for the second.

Going from UAGGGGG to CAGGGGG, the “RNAcompete 7-mer binding Z-score” value falls from 3.4 to 2.58.

Compared with GUGACGA, GUAAAAA is lower in “RNAcompete 7-mer binding Z-score” value: 0.68 for the first, 0.253 for the second.

Going from CCAUUGG to GUUUUGU, the “RNAcompete 7-mer binding Z-score” value rises from -0.53 to 0.024.

Going from UGCUUGC to CCGAUUG, the “RNAcompete 7-mer binding Z-score” value rises from -0.73 to -0.606.

First: GAAGUGU
Second: UAAGGGA
The “RNAcompete 7-mer binding Z-score” value of the first is lower: 1.09 for the first, 3.09 for the second.

Going from AAAGGGC to UAAGGGC, the “RNAcompete 7-mer binding Z-score” value falls from 2.89 to 1.51.

Compared with UAAGGGU, AAAGGGA is higher in “RNAcompete 7-mer binding Z-score” value: 3.54 for the first, 4.13 for the second.

Going from GAAGGGC to GAAGGCU, the “RNAcompete 7-mer binding Z-score” value falls from 3.32 to 0.581.

First: UAAGGUU
Second: CAAGGGA
The “RNAcompete 7-mer binding Z-score” value of the first is lower: 1.74 for the first, 2.5 for the second.

Compared with GAAGGGU, UAAGGCU is lower in “RNAcompete 7-mer binding Z-score” value: 4.15 for the first, 0.224 for the second.

Compared with CCGUAUC, AUAAUGG is higher in “RNAcompete 7-mer binding Z-score” value: -0.876 for the first, 1.84 for the second.

Compared with UGAUUAA, AUACACA is lower in “RNAcompete 7-mer binding Z-score” value: -0.118 for the first, -0.187 for the second.

Compared with AGGUUGU, GCGACGC is lower in “RNAcompete 7-mer binding Z-score” value: 0.691 for the first, -0.253 for the second.

Going from GUCGCUG to UCUAACC, the “RNAcompete 7-mer binding Z-score” value falls from 0.0495 to -0.737.

First: GUCUAUA
Second: GUUGCAU
The “RNAcompete 7-mer binding Z-score” value of the first is lower: -0.479 for the first, -0.227 for the second.

Compared with CUAGAUU, GAACCUG is lower in “RNAcompete 7-mer binding Z-score” value: -0.661 for the first, -0.683 for the second.

Compared with UCGGCUA, CGGUGUA is higher in “RNAcompete 7-mer binding Z-score” value: -0.537 for the first, 0.873 for the second.

Going from AAAGGGU to GCAGGGA, the “RNAcompete 7-mer binding Z-score” value falls from 4.71 to 2.94.

Compared with AAAGGCU, GAAGGGA is higher in “RNAcompete 7-mer binding Z-score” value: 0.796 for the first, 4.75 for the second.

First: GAAGGCA
Second: CAAGGGU
The “RNAcompete 7-mer binding Z-score” value of the first is lower: 2.46 for the first, 2.85 for the second.
